RORgamma inh = qHTS for inhibitors of ROR gamma transcriptional activity | Nuclear receptor ROR-gamma (Mus musculus), P51450 | Drosophila S2 Gal4-RORgamma UAS-luciferase reporter, 20 h | Potency, µM (titrated, usually from 53.6 µM), for the others: at the highest dose activity change, negative = inhibition, usual class: inhibitors | 5.4% of 310,000 active; further: nearly all actives have a fitted effect of over 60% in size
Target sequence (P51450 whole entry, looked up, the tested form may be a part): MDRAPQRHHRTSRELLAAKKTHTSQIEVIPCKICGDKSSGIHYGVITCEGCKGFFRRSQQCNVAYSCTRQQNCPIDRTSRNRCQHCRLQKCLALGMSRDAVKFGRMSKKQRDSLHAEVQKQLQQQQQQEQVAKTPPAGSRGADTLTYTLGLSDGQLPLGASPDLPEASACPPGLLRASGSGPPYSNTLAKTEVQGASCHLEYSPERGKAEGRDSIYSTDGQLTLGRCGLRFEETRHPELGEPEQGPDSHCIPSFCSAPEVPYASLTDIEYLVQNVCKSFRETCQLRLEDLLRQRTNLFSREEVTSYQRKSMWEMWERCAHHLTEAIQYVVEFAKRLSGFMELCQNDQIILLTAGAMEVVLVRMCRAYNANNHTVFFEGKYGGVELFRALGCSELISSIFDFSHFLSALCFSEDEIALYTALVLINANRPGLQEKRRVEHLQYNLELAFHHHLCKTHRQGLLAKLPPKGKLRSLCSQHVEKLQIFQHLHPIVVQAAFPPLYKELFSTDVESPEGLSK
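Compounds are pin-transferred onto Drosophila Schneider cells expressing a copper-inducible Gal4–ROR gamma transactivation domain fusion. After 1 hr, copper sulfate is added to 700 uM final; luciferase is read 20 hr later.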
KinaseGlo FLuc = Counterscreen for Luciferase (Kinase-Glo TM) Inhibition; Potency, µM (titrated, usually from 38.3 µM), for inactives: top-dose activity change, negative = inhibition, usual class: inhibitors; Kinase-Glo luciferase, ATP luminescence, 8 min; 0.28% of 200,000 active; Luciferin 4-monooxygenase (Photuris pensylvanica), Q27757; further: nearly all actives have a fitted effect of over 60% in size
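Compound is pinned into ATP-containing buffer (10 uM ATP, imidazole pH 7.2, 7 mM MgCl2). Kinase-Glo luciferase reagent is then added. Light output is recorded following an 8-min room-temperature incubation.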
VP16 counter = VP16 counterscreen qHTS for inhibitors of ROR gamma transcriptional activity; Drosophila S2 Gal4-VP16 UAS-luciferase, luminescence, 20 h; Potency, µM (titrated, usually from 53.6 µM), without a hit: at the top dose activity, negative = inhibition, usual class: inhibitors; 3.5% of 310,000 active;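 further: Gal4-VP16 expression switched on by copper sulfate through the metallothionein promoter; nearly all actives have a fitted effect of over 50% in size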
Numbers without * were called inactive; ? = inconclusive; nt = not tested or not shown; [ ] = another dose, or the depositor's remark. Rows were chosen to be rich in hits. Some 6.4% of all compounds tested hit in one or more screens of this group. The call rests on the fitted dose curve; in most records, active means well fitted curve in the direction sought with a large enough effect; inconclusive means small, poorly fitted or top-dose-only effect, or another doubt; inactive means no such curve, though single readings can be large; an effect the other way counts as inactive or inconclusive. On the % scale 0 is the no-effect control and ±100 the full control effect; potency means the concentration at half of the fitted maximal effect.

SMILES	RORgamma inh	KinaseGlo FLuc	VP16 counter
COc1ccc(N2CCN(c3ccc(C(=O)O)cc3[N+](=O)[O-])CC2)cc1	-11%	nt	5%
O=C(Nc1ccccc1N1CCN(c2ccc(F)cc2)CC1)C12CC3CC(CC(C3)C1)C2	-16%	2%	-10%
CCOc1nc(Nc2ccc(OC)cc2)nc(OCC)n1	7%	20%	?
Cc1ccc2nc(N/N=C/c3ccccc3F)nc(-c3ccccc3)c2c1	?	2%	11µM*
CCOc1ccccc1NC(=O)c1cccc(NC(=O)C(C)C)c1	9%	2%	0%
C(=N\Nc1nc2ccccc2[nH]1)/c1c[nH]c2ccccc12	3.5µM*	-2%	10µM*
O=C1CC(NNc2ccccc2)C(=O)N1c1ccc(N2CCCCC2)cc1 (configuration not stated)	21%	-1%	-12%
C=C(C)C(=O)OCC(=O)NCc1ccccc1	19%	-1%	27%
CN1CCN(S(=O)(=O)c2cccc(C(=O)NCc3ccc(Cl)cc3)c2)CC1	1%	-1%	4%
CC(c1n[nH]c(=S)n1-c1ccc(Cl)cc1)N(C)C (configuration not stated)	13µM*	3%	-10%
COc1ccc(C(=O)Nc2cccc3cccnc23)cc1OC	34%	12%	-6%
COC(=O)Cc1ccc(NC(=S)NCc2ccc(S(N)(=O)=O)cc2)cc1	0%	nt	-3%
O=C(N/N=C\c1ccccn1)c1ccccc1O	2µM*	-17%	4.5µM*
CCn1c(C)nc2cc(S(N)(=O)=O)ccc21	4%	-4%	-9%
O=C(CP(=O)(c1ccccc1)c1ccccc1)N/N=C/c1cc(Br)cc(Br)c1O	1.1µM*	2%	2.5µM*
CCn1c(CCn2c3ccccc3c3ccccc32)n[nH]c1=S	5.6µM*	2%	6.3µM*
COCCNC(=O)/C(C#N)=C/c1c(N2CCN(C)CC2)nc2ccccn2c1=O	-11%	nt	-3%
Cn1nc(C(=O)Nc2c(-c3ccccc3)nc3sccn23)c2ccccc2c1=O	10µM*	-1%	?
C=CCOC(/C=C/c1ccccc1)CC (configuration not stated)	-8%	nt	-2%
Cc1cc(C)cc(-n2ccnc2SCC(=O)O)c1	31%	4%	8%
FC(F)(F)c1cc(CO[C@H]2CCCN[C@H]2c2ccccc2)cc(C(F)(F)F)c1	25µM*	-3%	-28%
O=C(Nc1cnc2ccccn2c1=O)c1ccc(Cl)cc1Cl	2.5µM*	?	?
c1ccc(N2CCN(Cc3ccnc4ccccc34)CC2)cc1	20%[0.365 µM]	1%	nt
COc1ccc(OC)c(C2OCCC=CC2C)c1 (configuration not stated)	-16%[10 µM]	nt	-1%[10 µM]
CSc1ccc(NC(=O)[C@H]2CCCC[C@@H]2C(=O)O)cc1	nt	-2%[7.66 µM]	nt
SMILES	RORgamma inh	KinaseGlo FLuc	VP16 counter
CN(C)S(=O)(=O)c1ccc2c(c1)nc(CCC(=O)NCCc1ccc(Cl)cc1)n2C	14%	nt	-6%
CCCSc1nnc(Sc2nnnn2-c2ccccc2)s1	1.6µM*	-1%	-28%
COc1ccccc1CNC(=O)CN(CCc1ccccc1)S(C)(=O)=O	2%	nt	-4%
CCN(CC)c1ccc(/C=N/N=C(N)N)c(O)c1	7%	-2%	-9%
Clc1ccccc1OCCCn1ccnc1	-30%	nt	3%
CC[C@H](C)[C@H](NC(=O)[C@H](Cc1ccc(O)cc1)NC(=O)[C@@H](NC(=O)[C@H](CCCN=C(N)N)NC(=O)[C@@H](N)CC(=O)O)C(C)C)C(=O)N[C@@H](Cc1ccc(N)cc1)C(=O)N1CCC[C@H]1C(=O)N[C@@H](Cc1ccccc1)C(=O)O	-18%	nt	-8%
CCN(CC)c1ccc(CNc2nc3ccccc3n2CCN2CCCCC2)cc1	8.9µM*	3%	?
Cc1ccc(OCC(=O)N/N=C\c2ccc(C)o2)c([N+](=O)[O-])c1	8%	2%	8%
Cc1ccc(S(=O)(=O)N2CCN(S(=O)(=O)N3CCCCC3)CC2)cc1	31%	3%	-7%
COCCCNC(=O)c1ccc2c(=O)n(CC3CCCO3)c(=S)[nH]c2c1 (configuration not stated)	-23%	0%	-9%
CN1CCN(C(=S)NC(=O)/C=C/c2cccs2)CC1	10µM*	nt	?
Cc1csc(NC(=O)C2CC(=O)N(c3ccc(C)c(C)c3)C2)n1 (configuration not stated)	0%	nt	8%
O=C(Nc1ccccc1)c1ccc(Cc2nc3ccccc3[nH]2)cc1	nt	-1%	nt
CCc1ccc(O)c(N=Cc2cccc(C)c2O)c1	11µM*	3%	?
CC(=O)N(C)c1ccc(NC(=S)Nc2cccc3ccccc23)cc1	?	-1%	?
Cc1ccc(C(=O)N/C(=C\c2cccs2)C(=O)NCC2CCCO2)cc1C (configuration not stated)	7%	3%	10%
COc1ccc(C2CCCN2C(=O)Nc2ccc(C)c(C)c2)cc1OC (configuration not stated)	14%	-3%	16%
CCCCOC(=O)Cn1c(=O)n(CC(=O)OCCCC)c2ccccc21	-6%	1%	-9%
Cc1ccc(NNC(=O)c2cc(C(C)(C)C)nn2Cc2ccccc2)cc1	?	nt	18µM*
Cc1cc(C)c2c(=O)cc(C(=O)NCc3ccccc3)oc2c1	-2%	nt	-1%
C=CCN1/C(=C2/SC(=S)N(C)C2=O)Sc2ccccc21	?	nt	-21%
N/C(Cc1ccc(Cl)cc1Cl)=N\OC(=O)c1cccs1	13µM*	5%	?
O=C1c2ccccc2C(=O)c2cc(S(=O)(=O)Nc3cccc4cccnc34)ccc21	0.89µM*	nt	-93%
CCCN1CC(O)=C(C#N)C1=O	-22%	4%	0%
CCOC(=O)c1csc(NC(=O)CCSc2ccccc2)n1	28%	0%	-5%
SMILES	RORgamma inh	KinaseGlo FLuc	VP16 counter
CSc1nc(N)c(C(=O)NC2CCCCC2)s1	?	nt	23%
Cc1ccc(-c2nnn(CC(=O)N3CCCCC3)n2)cc1	1%	nt	2%
O=C(CSc1ncc(-c2ccccc2)n1CC1CCCO1)N1CCCCC1 (configuration not stated)	-2%	-2%	-1%
CN1CCC(N(C)C(=O)CCc2nc3ccccc3n2-c2ccccc2)CC1	1%	5%	3%
O=C(O)COc1ccc(/C=C/C(=O)c2ccc3ccccc3c2)cc1	1.6µM*	nt	?
Cc1nc2ccccc2c(=O)n1/N=C/c1ccccn1	-5%	1%	-4%
Cc1cc(C)c2c(N)c(C(=O)Nc3ccccc3Br)sc2n1	-11%	nt	-11%
c1csc(CSc2nc3ccccc3s2)c1	?	-12%	-5%
CC(NS(=O)(=O)c1ccc2c(c1)c(=O)n(C)c(=O)n2C)C(=O)NC1CCCCC1 (configuration not stated)	-4%	nt	3%
Cc1ccc(N2C(=O)[C@@H]3[C@H](C2=O)[C@H]2C=CC=NN2[C@@H]3C(=O)Nc2ccc(Cl)cc2)cc1	10µM*	0%	?
O=C(O)c1ccc(S(=O)(=O)N(CCc2ccccc2)Cc2ccc(Cl)cc2)cc1	-13%[1.91 µM]	nt	-21%
Cc1cc(N)n(-c2ccc(S(N)(=O)=O)cc2[N+](=O)[O-])n1	6%	1%	-7%
CCCC(=O)N(Cc1cc(=O)[nH]c2ccccc12)c1cccc(C)c1	-2%	nt	-2%
COc1ccc(-n2c(=S)[nH]c3cc(C(=O)Nc4ccc(C)c(F)c4)ccc3c2=O)c(OC)c1	5µM*	nt	13µM*
C=CCn1c(-c2ccc(OC)c(OC)c2)cs/c1=N\c1ccccn1	?	-2%	?

High-throughput results: PubChem BioAssay, National Center for Advancing Translational Sciences (NCATS)
